The nature of experiment [1]: viability loss with induced miR-34 in A549 – imaging, A549 dox-inducible miR-34, nuclei and caspase counts, primary screen (AID 1347080). Note: test concentration not given here. The settings on record: A549 miR-34 inducible, Hoechst nuclei count, 48 h.
A short description of experiment [2]: MELAS cybrid and Rieske KO viability enhancers – cell-based, MELAS cybrids, Rieske KO mouse fibroblasts, CellTiter-Glo, primary screen (AID 1508586;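 active = mean z-score across replicates of 1.96 or higher in either the MELAS or the Rieske mutant cell line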;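 note: test concentration not given here; z relative to plate mean and SD of compound and empty wells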). The settings on record: low glucose. In general terms: Cellular ATP, detected with luciferase, serves as a proxy for viable cell number.
Experiment [3] can be described thus: galactose survival enhancers in mitochondrial complex I cybrids – cell-based, galactose medium, ATP luminescence, primary screen (AID 1645843;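 active = z-score of at least 1.8 in each of two replicates, scored against plate mean and spread of sample wells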;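 note: positive z means more ATP and so rescue of galactose-driven cybrid death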). The following applies: complex I mutant cybrid cells, 72 h, stronger effect = higher value.
The mark [4] stands for this setting: stronger effect = lower value, cell number ratio, induced over uninduced.
Where [5] appears, read: measured here: relative caspase fold change +Dox/-Dox.
[6] abbreviates: measured here: total cells with miR-34 induction, stronger effect = lower value.
[7] abbreviates: measured here: total cells without miR-34 induction.
[8] abbreviates: MELAS cybrid survival, CellTiter-Glo 48 h, stronger effect = higher value.
Setting [9] is: Rieske KO mouse fibroblast survival, CellTiter-Glo 72 h.

Each structure is given as a SMILES string. Calls of active or inactive are those of the source.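 Rule for the calls, unless noted: active = compounds whose cell count with miR-34 switched on is under 0.7 times the count with it off; inactive = the rest.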

In the case of `COc1ccc(C(=O)N2CCN(C(=O)c3ccc4sc(N)nc4c3)CC2)cc1`, the fold change in experiment [1] (setting [4]) was 0.916 (inactive); in experiment [1] (setting [5]), 0.875. The cell count amounted to 9050 in experiment [1] (setting [6]) and 9880 in experiment [1] (setting [7]). In addition, the z-score in experiment [2] (setting [8]) is -0.342 (inactive); in experiment [2] (setting [9]), -0.192; in experiment [3], -0.575 (inactive).
Turning to `Cc1ccc(NC(=O)c2ccc3nccnc3c2)cn1`, the figures for the fold change in experiment [1] (setting [4]) and in experiment [1] (setting [5]) were 0.855 (inactive) and 1.41, respectively. The cell count in experiment [1] (setting [6]) came to 8560; in experiment [1] (setting [7]), 10000. Moreover, the z-score in experiment [2] (setting [8]) is 0.00943 (inactive); in experiment [2] (setting [9]) it was -0.47; in experiment [3], -0.48 (inactive).
For `COc1cccc2ccc(-c3coc4ccccc4c3=O)nc12`, the fold change in experiment [1] (setting [4]) was 0.946 (inactive); in experiment [1] (setting [5]), 0.913. Besides, the cell count was found to be 7730 in experiment [1] (setting [6]) and 8170 in experiment [1] (setting [7]). Moreover, the z-score in experiment [2] (setting [8]) was -0.341 (inactive); in experiment [2] (setting [9]), 0.246; in experiment [3], 2.79 (active).
As for `CN(CCc1ccccn1)C(=O)c1ccc2sc(N)nc2c1`, the results for the fold change in experiment [1] (setting [4]) and in experiment [1] (setting [5]) were 0.88 (inactive) and 0.927, respectively. For the same molecule, the cell count is 8380 in experiment [1] (setting [6]) and 9520 in experiment [1] (setting [7]). The z-score is 0.048 (inactive) in experiment [2] (setting [8]), -0.377 in experiment [2] (setting [9]) and -0.435 (inactive) in experiment [3].
For `Nc1ccc(CCC(=O)O)cc1`, the values for the fold change in experiment [1] (setting [4]) and in experiment [1] (setting [5]) were 0.96 (inactive) and 0.255, respectively. In addition, the cell count in experiment [1] (setting [6]) came out at 9320; in experiment [1] (setting [7]) it was 9710. Moreover, the z-score in experiment [2] (setting [8]) is 0.558 (inactive); in experiment [2] (setting [9]), -0.0102; in experiment [3], 1.27 (inactive).
`CSCCC(NC(C)=O)C(=O)O` (stereo not drawn): the fold change is 0.861 (inactive) in experiment [1] (setting [4]) and 0.784 in experiment [1] (setting [5]). In addition, the cell count in experiment [1] (setting [6]) was determined as 8190; in experiment [1] (setting [7]), 9520. Further, the values for the z-score in experiment [2] (setting [8]), in experiment [2] (setting [9]) and in experiment [3] were 0.71 (inactive), -0.087 and 0.53 (inactive), respectively.
With `Cn1c(=O)ccc2ccccc21`, the fold change in experiment [1] (setting [4]) is 0.892 (inactive); in experiment [1] (setting [5]) it was 0.453. In addition, the cell count came to 8490 in experiment [1] (setting [6]) and 9520 in experiment [1] (setting [7]). In addition, the z-score in experiment [2] (setting [8]) is -0.16 (inactive); in experiment [2] (setting [9]), 0.0614; in experiment [3] it was 0.32 (inactive).
Take `COc1ccc(-c2ncnc3sc(C)c(C)c23)c2cccnc12`: the values for the fold change in experiment [1] (setting [4]) and in experiment [1] (setting [5]) were 0.949 (inactive) and 0.85, respectively. In addition, the cell count in experiment [1] (setting [6]) was 7370; in experiment [1] (setting [7]), 7760. Further, the z-score in experiment [2] (setting [8]) is 0.0989 (inactive); in experiment [2] (setting [9]), -0.295; in experiment [3] it was -0.525 (inactive).
Consider `COc1cccc(Cc2noc(-c3nccc4ccccc34)n2)c1`, for which the results for the fold change in experiment [1] (setting [4]) and in experiment [1] (setting [5]) were 0.933 (inactive) and 1.27, respectively. The cell count amounted to 8090 in experiment [1] (setting [6]) and 8670 in experiment [1] (setting [7]). Also, the results for the z-score in experiment [2] (setting [8]), in experiment [2] (setting [9]) and in experiment [3] were 0.324 (inactive), -0.0974 and -0.1 (inactive), respectively.
On to `COc1cc(OC)c(-c2nnc3ccccn23)cc1OC`, for which the values for the fold change in experiment [1] (setting [4]) and in experiment [1] (setting [5]) were 0.917 (inactive) and 1.49, respectively. The values for the cell count in experiment [1] (setting [6]) and in experiment [1] (setting [7]) were 9720 and 10600, respectively. Also, the z-score was -0.104 (inactive) in experiment [2] (setting [8]), 0.208 in experiment [2] (setting [9]) and -0.52 (inactive) in experiment [3].
In the case of `COc1ccccc1-c1ccc(C(=O)O)o1`, the fold change in experiment [1] (setting [4]) was 0.892 (inactive); in experiment [1] (setting [5]) it was 0.465. Moreover, the cell count in experiment [1] (setting [6]) came to 8930; in experiment [1] (setting [7]), 10000. The z-score was -1.1 (inactive) in experiment [2] (setting [8]), 0.506 in experiment [2] (setting [9]) and 1.07 (inactive) in experiment [3].
As for `O=C(COc1ccc(Cl)cc1)Nc1ccccc1C(=O)O`, the fold change in experiment [1] (setting [4]) is 0.906 (inactive); in experiment [1] (setting [5]) it was 0.574. In addition, the cell count in experiment [1] (setting [6]) was 8240; in experiment [1] (setting [7]) it was 9090. Further, the z-score in experiment [2] (setting [8]) was -0.363 (inactive); in experiment [2] (setting [9]) it was -0.206; in experiment [3], 0.885 (inactive).
Consider `Cc1sc2ncnc(-c3cccc4cccnc34)c2c1C`, for which the fold change was 0.871 (inactive) in experiment [1] (setting [4]) and 1.66 in experiment [1] (setting [5]). Further, the cell count in experiment [1] (setting [6]) stood at 8110; in experiment [1] (setting [7]), 9310. Moreover, the z-score is -0.544 (inactive) in experiment [2] (setting [8]), -0.845 in experiment [2] (setting [9]) and 0.64 (inactive) in experiment [3].
For `CCCCNS(=O)(=O)c1ccccc1`, the fold change was 0.925 (inactive) in experiment [1] (setting [4]) and 0.335 in experiment [1] (setting [5]). Also, the values for the cell count in experiment [1] (setting [6]) and in experiment [1] (setting [7]) were 8780 and 9480, respectively. The z-score in experiment [2] (setting [8]) is -0.187 (inactive); in experiment [2] (setting [9]) it was 0.108; in experiment [3] it was 0.175 (inactive).

Source of the values: PubChem BioAssay.
